Pf growth 96h: P. falciparum growth inhibition at 96 hours. Potency, µM (highest dose often 28.7 µM), inactives show at the highest dose activity change, negative = inhibition, most hits filed as inhibitors. P. falciparum luciferase reporter growth, 96 h. 320,000 tested, 6.9% active. AID 504834; note: potency is the fitted concentration of half-maximal effect; % is set by controls: 0 for no effect and ±100 for the full control effect
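Readout is luminescence from an integrated firefly luciferase in P. falciparum. Red cells, 2% hematocrit and 0.05% parasitemia final, were cultured with compound through two parasite generations (96 hours) at 37 C, 5% CO2.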
Pf growth 48h: inhibits P. falciparum growth in the first generation, 48 h; Potency, µM (titrated, usually from 28.7 µM), inactives show at the highest dose activity change, negative = inhibition, usual class: inhibitors; P. falciparum luciferase growth in erythrocytes, 48 h; 310,000 tested, 5.9% active; AID 504832; note: potency is the fitted concentration of half-maximal effect; % is set by controls: 0 for no effect and ±100 for the full control effect
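Here the parasites carry a stable luciferase gene and grow inside erythrocytes in Albumax-based RPMI medium with compound for one erythrocytic cycle. Activity is scored as loss of luminescent signal.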
Cycloheximide cs: counter-screen hit for Shiga toxin inhibitors, cycloheximide; cell reporter, cycloheximide protein synthesis inhibition counterscreen; max response, %; 300,000 tested, 12% active; AID 2314; in the data active = max response mostly above about 13%, no sharp cut-off; inactive = mostly below about 14%; note: read at 38.3 µM for the half of the compounds with a filed dose; 0% is about no effect
Shiga toxin inh: inhibitors of Shiga toxin in Vero cells; inhibition, % at 38.7 µM; AID 2315; Vero cells, Shiga toxin protein synthesis inhibition reporter; 290,000 tested, 9.2% active; in the data active = inhibition mostly above about 28%, no sharp cut-off; inactive = mostly below about 43%; note: 0% is about no effect
Starred values were filed as active, the others as inactive; ? = inconclusive; / = no result given. The list is not random: actives were taken first. Their share in the collection is about 21%. Unless noted, calls come from the whole dose curve; as a rule, active = well fitted inhibition curve with a large enough effect; inconclusive = small, poorly fitted or top-dose-only effect, or another doubt; inactive = no such curve, though single readings can be large or run the other way.

SMILES	Pf growth 96h	Pf growth 48h	Cycloheximide cs	Shiga toxin inh
COc1ccc(S(=O)(=O)N2CCN(C(=O)COc3ccc(C)c(C)c3)CC2)cc1OC	1%	10µM*	1	-6
Cc1cccc(OCCCN2CCOCC2)c1C	6.6µM*	34%	8	17
Cc1cccc2c(C(=O)Nc3ccc(Br)cc3)cc(-c3ccccn3)nc12	?	14%	15	-8
NNC(=O)c1cccc(O)c1	42%	33%	67*	58*
COc1ccc(-c2cc(C(=O)N3CCCCC3)no2)cc1OC	-4%	105%	39*	77*
CC(=O)O/N=C(\N)c1ccc(-c2csnn2)cc1	124%	295%	34*	65*
COc1ccccc1NS(=O)(=O)c1cc(NC(=O)c2sccc2C)ccc1N1CCCC1	?	?	1	50
Fc1ccc2[nH]c3c(NCCN4CCOCC4)ncnc3c2c1	4.1µM*	3.3µM*	-2	-2
CCN1CCN(/C=N/c2nc(C)cs2)CC1	-13%	99%	33*	76*
N=C1c2ccccc2CN1NC(=O)c1cccc(S(=O)(=O)N2CCCC2)c1	-23%	0%	0	-16
COc1ccc(NC(=O)CN2CCN(c3c(C)cccc3C)CC2)cc1	-3%	-18%	6	12
COc1cc(/C=C/C(=O)Nc2cc(C(F)(F)F)ccc2Cl)cc(OC)c1OC	2.6µM*	10µM*	-5	-12
CC(=O)Nc1ccc(S(=O)(=O)NCCC(=O)OCC(=O)c2cccc(Br)c2)cc1	24%	8%	/	/
Cc1cc(Cl)ccc1OCC(O)CNCCc1ccc(S(N)(=O)=O)cc1 (stereo not given)	?	?	-6	-3
c1coc(CNc2nc(-c3cccs3)cs2)c1	4%	?	33*	90*
CCOc1ncccc1C(=O)Nc1ccc(C)cn1	-25%	-3%	3	-13
Cc1sc2ncn(CC(=O)N3CCN(c4ccc(F)cc4)CC3)c(=O)c2c1S(=O)(=O)N1CCOCC1	-5%	-3%	-4	-6
COC(=O)c1c(-c2ccccc2)c[nH]c1C	92%	69%	24*	82*
CN(CC(=O)Nc1ccc(Cl)c(Cl)c1)CC(=O)Nc1ccc2c(c1)OCO2	46%	22%	/	/
Cc1snc(SCc2ccc(F)cc2)c1C#N	20%	/	11	25
O=C(NCCc1ccccc1)c1c(F)c(F)c(F)c(F)c1F	-1%	-17%	11	33*
O=[N+]([O-])c1ccccc1Sc1nccn1Cc1ccccc1	3.3µM*	7%	-5	-11
CCOC(=O)C1=C(C)NC(C)=C(C(=O)OCC)C1c1sccc1C	49%	5.2µM*	-3	-8
O=C(COC(=O)Cc1ccccc1F)Nc1cc(S(=O)(=O)N2CCOCC2)ccc1N1CCCC1	75%	-1%	3	5
COCCSc1ccccc1C(=O)N1CCc2ccccc21	?	-18%	8	-4
SMILES	Pf growth 96h	Pf growth 48h	Cycloheximide cs	Shiga toxin inh
Cc1ccc(NC(=O)C2C(=O)N(C)c3ccccc32)cc1 (stereo not given)	9%	-3%	19*	42
COc1ccc(CC(=O)Nc2ccc(C(C)=O)cc2)cc1	-15%	-25%	28*	45
Cc1ccc2c(c1)N(C(C)C(=O)NCc1ccc3c(c1)OCO3)C(=O)CO2 (stereo not given)	1%	-5%	-2	-3
Nn1c(SCC(=O)Nc2ccc(OC(F)F)cc2)nnc1-c1ccco1	17%	3%	/	/
CCOc1ccc(C(=O)NCCc2cnc[nH]2)cc1	46%	34%	13	22
CCC(=O)c1ccc(N2CCC(C)CC2)c(F)c1	9%	10%	30*	36*
COc1cc(C(C)C)c2c(c1)S(=O)(=O)N(COc1cc(=O)n3cccc(OCCN4CCCCC4)c3n1)C2=O	/	/	-9	-17
O=C(Nc1nc(-c2ccc(F)cc2)cs1)C1CCCO1 (stereo not given)	107%	88%	42*	104*
CCc1ccccc1NC(=O)CCS(=O)(=O)c1ccc(OC)cc1	7%	2%	-4	-7
CCC(C)(C)n1nnnc1C(c1ccc(C)cc1)N1CCN(C(=O)c2ccco2)CC1 (stereo not given)	-13%	?	-1	-2
CCCCc1cc(=O)oc2cc(OCC(=O)Nc3cccnc3)c(Cl)cc12	-27%	16%	-2	14
Cc1cc(C)nc(N(C#N)CC(=O)c2ccccc2)n1	/	0%	37*	48*

Assay outcomes: PubChem, National Center for Advancing Translational Sciences (NCATS)
